From PubChem BioAssay (Tox21)
Inconclusive results are not listed. The source made the active and inactive calls. Calls come from the whole dose curve; as a rule, active = well fitted cell-killing curve with a large enough effect in the repeat runs; inconclusive = weak or mixed curves; inactive = flat fitted curve, though single readings scatter.

assay: qHTS RealTime-Glo MT Cell Viability Assay in HepG2 cells - 16 hour (AID 1224885); conditions: RealTime-Glo luminescence; series mostly up to 76.8 µM; note: nearly all actives have a fitted effect of over 50% in size
Source text: U.S. Tox21 Program National Center for Advancing Translational Sciences [NCATS] NIH Chemical Genomics Center [NCGC] U.S. Environmental Protection Agency [EPA] National Institutes of Environmental Health Sciences [NIEHS] National Toxicology Program [NTP] U.S. Food and Drug Administration [FDA] Tox21 Assay Overview: Measure of cell viability is critical in the cell-base assay. Analysis of cell viability is necessary for the characterization of cell responses to cytotoxic drugs and environmental stress. A RealTime-Glo MT Cell Viability Assay to monitor cell viability in real time of continues cell culture during 40 hours of compound treatment was used to screen Tox21 10K library compounds in HepG2 cells. The RealTime-Glo MT Cell Viability Assay is a nonlytic, homogeneous, bioluminescent method to measure cell viability in real time using a simple, plate-based method. The assay involves adding NanoLuc luciferase and a cell-permeant prosubstrate to cells in culture. Viable cells reduce the proprietary prosubstrate to generate a substrate for NanoLuc luciferase. This substrate diffuses from cells into the surrounding culture medium, where it is rapidly used by the NanoLuc Enzyme to produce a luminescent signal. The signal correlates with the number of viable cells, making the assay well suited for cytotoxicity studies.
Tox21 Assay Protocol Summary: The mixture of HepG2 cell suspension and reagents were dispensed at 600cells/6 ul/well in 1536-well tissue culture treated black solid bottom plates using a Multidrop dispenser. After the assay plates were incubated at a 37 C/5% CO2 incubator for 5 hours, 23 nL of compounds dissolved in DMSO, positive and negative controls was transferred to the assay plate by a pintool work station. The plates were incubated at 37 C for 40 hours. The luminescence intensity were measured at 0h, 8h, 16h, 24h, 32h and 40h time points using ViewLux plate reader during compound treatment.

Q: Which outcome does the source give for `Cc1cccc(C)c1N` here?
A: inactive

Q: With `Cl[C@H]1OCCO[C@@H]1Cl` as the molecule, how does the outcome read?
A: inactive

Q: For `Cc1cccc(N)c1C`, which outcome is on record?
A: inactive

Q: For `Cc1ccc(N=C=O)cc1N=C=O`, which outcome is on record?
A: inactive

Q: For `OCC(O)CCl` (stereo not given), which outcome is on record?
A: inactive

Q: With `CNCC(O)c1ccc(O)cc1` (stereo not given) as the molecule, how does the outcome read?
A: inactive

Q: Which outcome does the source give for `O=S(=O)(O)OOS(=O)(=O)O` here?
A: inactive

Q: Which outcome does the source give for `CNC(=O)O/N=C(\SC)C(=O)N(C)C` here?
A: inactive

Q: Which outcome does the source give for `N#Cc1ccccn1` here?
A: inactive

Q: With `O=C(O)COc1ccccc1` as the molecule, how does the outcome read?
A: inactive

Q: Which outcome does the source give for `CC(C)(C)C(=O)CCl` here?
A: inactive

Q: With `Nc1cccc(Cl)c1` as the molecule, how does the outcome read?
A: inactive

Q: Which outcome does the source give for `O=[N+]([O-])c1cc([As](=O)(O)O)ccc1O` here?
A: inactive

Q: For `O=C(O)C(Br)Br`, which outcome is on record?
A: inactive

Q: Which outcome does the source give for `Cc1cc(Cl)ccc1OC(C)C(=O)O` (stereo not given) here?
A: inactive

Q: With `Oc1c(Br)cc(Br)cc1Br` as the molecule, how does the outcome read?
A: inactive

Q: For `CN(C)NC(=O)CCC(=O)O`, which outcome is on record?
A: inactive

Q: Which outcome does the source give for `CN(C)C(=O)Cl` here?
A: inactive

Q: With `OCCCCO` as the molecule, how does the outcome read?
A: inactive

Q: Which outcome does the source give for `CN(C)CCC#N` here?
A: inactive

Q: With `O=C/C=C/c1ccccc1` as the molecule, how does the outcome read?
A: inactive

Q: For `c1ccc2c(c1)CCCC2`, which outcome is on record?
A: inactive

Q: With `N#CN=C(N)N` as the molecule, how does the outcome read?
A: inactive

Q: Which outcome does the source give for `Sc1ccccc1` here?
A: inactive

Q: For `N#Cc1cccc(C#N)c1`, which outcome is on record?
A: inactive

Q: Which outcome does the source give for `CNc1cnn(-c2cccc(C(F)(F)F)c2)c(=O)c1Cl` here?
A: inactive

Q: For `Cc1cccc(C)c1NC(=O)CN1CCCC1=O`, which outcome is on record?
A: inactive

Q: Which outcome does the source give for `CC[N+](=O)[O-]` here?
A: inactive

Q: For `O=C(O)c1cc(Oc2ccc(C(F)(F)F)cc2Cl)ccc1[N+](=O)[O-]`, which outcome is on record?
A: inactive

Q: Which outcome does the source give for `Clc1cnc(Oc2ccc(Oc3ncc(Cl)cc3Cl)cc2)c(Cl)c1` here?
A: inactive

Q: With `CCCCCCCCCCCCCCCCCC(=O)O` as the molecule, how does the outcome read?
A: inactive

Q: With `C=CCN=C=S` as the molecule, how does the outcome read?
A: inactive

Q: For `O=C(O)CCCc1ccc(N(CCCl)CCCl)cc1`, which outcome is on record?
A: inactive

Q: Which outcome does the source give for `CC12CC1(C)C(=O)N(c1cc(Cl)cc(Cl)c1)C2=O` (stereo not given) here?
A: inactive

Q: Which outcome does the source give for `Cl/C=C/Cl` here?
A: inactive

Q: With `Nc1ccc(N)cc1` as the molecule, how does the outcome read?
A: inactive

Q: Which outcome does the source give for `Cc1ccc(N)cc1` here?
A: inactive

Q: For `CC(=O)/C=C/c1ccccc1`, which outcome is on record?
A: inactive

Q: For `C=CC(=O)OCCCCCC(C)C`, which outcome is on record?
A: inactive

Q: For `CCOP(=S)(OCC)Oc1cc(C)nc(C(C)C)n1`, which outcome is on record?
A: inactive
